# Source: the supplement of paper PMC8728848
# This is one part of a sample in which the strongest signals are shown more often than they occur.
# B1: PX14343I-pdi-501-30-501 (Parabacteroides distasonis) (protein)
# chain: SDQYSTETFWKTKEHASAGIMGCYNALKLWRSLHTMEFDMLTANAMPYNEANGTQAIGKGEHLSTTALIGSLWKNCYVGIGRTNTFIANVGGVDMDESEKAKMVGEAKFLRAFYYLSLVDKFGGVPLIIDAPNADEQAELPRNSKEEVVNQIVKDLEEAAAVLPDTYASSDLGRATKGAALALKARTLLYNSRWAEAAQAAKQVMESGVYQLFNDYRHFFSEDNKYNCEVIFDIEAKLPEYPTDYDQNIWRLNRPAPLKELVDTYLCVDGKTIEESPLYDPTRPYENRDPRLLKSIVCIGYPYLGKTITKEDVATTGFGVKKYTSYEDDVTIPLVERSAFNFILIRYAEVLLTYAEAQNEASGPDQSVYDAINQLRRRPDINMPEVPKGLTKDQMREVIRRERRIELTFEGLYYSDILRWKTAEKENNGMMHNYEGIEVVKRSFNPKRDYLWPIPYNQTVLNPNLEQNPNWD
# How the values were obtained:
# Test in all cases: glycan array binding signal (z-score within array); higher = stronger binding
# Conditions in all cases: glycan notation: IUPAC condensed, linker removed
# [1] = target: Fuc(a1-2)Gal
# Procedure, shortened: (§1)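 The binding signal is a Z-score computed within each array and averaged over linkers. Arrays of the same protein sequence at different concentrations or buffers were also averaged together. Data originate from 3228 arrays in the Consortium for Functional Glycomics database, kept only where the protein sequence was available.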
# [2] = target: Fuc(a1-2)Gal(b1-3)GlcNAc(b1-2)Man(a1-3)[Fuc(a1-2)Gal(b1-3)GlcNAc(b1-2)Man(a1-6)]Man(b1-4)GlcNAc(b1-4)GlcNAc
# Procedure, shortened: as §1
# [3] = target: Fuc(a1-2)Gal(b1-3)GlcNAc(b1-3)[Gal(b1-4)GlcNAc(b1-6)]Gal(b1-4)Glc
# Procedure, shortened: as §1
# [4] = target: Fuc(a1-2)Gal(b1-3)[Fuc(a1-4)]GlcNAc(b1-2)Man(a1-3)[Fuc(a1-2)Gal(b1-3)[Fuc(a1-4)]GlcNAc(b1-2)Man(a1-6)]Man(b1-4)GlcNAc(b1-4)[Fuc(a1-6)]GlcNAc(b1-4)[Fuc(a1-6)]GlcNAc
# Procedure, shortened: as §1
# [5] = target: Fuc(a1-2)Gal(b1-4)GlcNAc(b1-2)[Fuc(a1-2)Gal(b1-4)GlcNAc(b1-4)]Man(a1-3)[Fuc(a1-2)Gal(b1-4)GlcNAc(b1-2)Man(a1-6)]Man(b1-4)GlcNAc(b1-4)GlcNAc
# Procedure, shortened: as §1
# [6] = target: Fuc(a1-2)Gal(b1-4)GlcNAc(b1-6)GalNAc
# Procedure, shortened: as §1
# [7] = target: Fuc(a1-2)Gal(b1-4)[Fuc(a1-3)]GlcNAc(b1-2)Man(a1-3)[Fuc(a1-2)Gal(b1-4)[Fuc(a1-3)]GlcNAc(b1-2)Man(a1-6)]Man(b1-4)GlcNAc(b1-4)[Fuc(a1-6)]GlcNAc
# Procedure, shortened: as §1
# [8] = target: Fuc(a1-2)Gal6S(b1-4)Glc
# Procedure, shortened: as §1
# [9] = target: Fuc(a1-2)[Gal(a1-3)]Gal(b1-3)GlcNAc(b1-6)GalNAc
# Procedure, shortened: as §1
# [10] = target: Fuc(a1-2)[Gal(a1-3)]Gal(b1-4)GlcNAc(b1-3)GalNAc
# Procedure, shortened: as §1
# [11] = target: Fuc(a1-2)[Gal(a1-3)]Gal(b1-4)[Fuc(a1-3)]GlcNAc(b1-3)GalNAc
# Procedure, shortened: as §1
# [12] = target: Fuc(a1-2)[GalNAc(a1-3)]Gal
# Procedure, shortened: as §1
# [13] = target: Fuc(a1-2)[GalNAc(a1-3)]Gal(b1-3)GlcNAc
# Procedure, shortened: as §1
# [14] = target: Fuc(a1-2)[GalNAc(a1-3)]Gal(b1-4)GlcNAc
# Procedure, shortened: as §1
# [15] = target: Fuc(a1-2)[GalNAc(a1-4)]Gal(b1-4)GlcNAc
# Procedure, shortened: as §1
# [16] = target: Gal(a1-3)[Gal(a1-4)]Gal(b1-4)GlcNAc
# Procedure, shortened: as §1
# [17] = target: Gal(a1-4)Gal(b1-4)GlcNAc(b1-3)Gal(b1-4)Glc
# Procedure, shortened: as §1
# [18] = target: Gal(b1-3)Gal(b1-4)GlcNAc
# Procedure, shortened: as §1
# [19] = target: Gal(b1-3)GalNAc(b1-4)Gal(b1-4)Glc
# Procedure, shortened: as §1
# [20] = target: Gal(b1-3)GlcNAc(b1-2)Man(a1-3)[GlcNAc(b1-4)][Gal(b1-3)GlcNAc(b1-2)Man(a1-6)]Man(b1-4)GlcNAc(b1-4)GlcNAc
# Procedure, shortened: as §1
# [21] = target: Gal(b1-3)GlcNAc(b1-2)[Gal(b1-3)GlcNAc(b1-6)]Man(a1-6)[Gal(b1-3)GlcNAc(b1-2)Man(a1-3)]Man(b1-4)GlcNAc(b1-4)GlcNAc
# Procedure, shortened: as §1
# [22] = target: Gal(b1-3)GlcNAc(b1-3)Gal(b1-4)GlcNAc(b1-2)Man(a1-3)[Gal(b1-3)GlcNAc(b1-3)Gal(b1-4)GlcNAc(b1-2)Man(a1-6)]Man(b1-4)GlcNAc(b1-4)GlcNAc
# Procedure, shortened: as §1
# [23] = target: Gal(b1-3)[Fuc(a1-4)]GlcNAc(b1-2)Man
# Procedure, shortened: as §1
# [24] = target: Gal(b1-3)[Fuc(a1-4)]GlcNAc(b1-2)Man(a1-3)[Gal(b1-3)[Fuc(a1-4)]GlcNAc(b1-2)Man(a1-6)]Man(b1-4)GlcNAc(b1-4)[Fuc(a1-6)]GlcNAc
# Procedure, shortened: as §1
# [25] = target: Gal(b1-4)GalNAc(b1-3)[Fuc(a1-2)]Gal(b1-4)GlcNAc
# Procedure, shortened: as §1
# [26] = target: Gal(b1-4)GlcNAc(b1-2)Man(a1-3)[Man(a1-6)]Man(b1-4)GlcNAc(b1-4)GlcNAc
# Procedure, shortened: as §1
# [27] = target: Gal(b1-4)GlcNAc(b1-2)[Gal(b1-4)GlcNAc(b1-6)]Man(a1-6)[GlcNAc(b1-4)][Gal(b1-4)GlcNAc(b1-2)Man(a1-3)]Man(b1-4)GlcNAc(b1-4)GlcNAc
# Procedure, shortened: as §1
# [28] = target: Gal(b1-4)GlcNAc(b1-3)Gal(b1-3)GalNAc
# Procedure, shortened: as §1
# [29] = target: Gal(b1-4)GlcNAc(b1-3)Gal(b1-4)GlcNAc(b1-2)Man(a1-3)[Gal(b1-4)GlcNAc(b1-3)Gal(b1-4)GlcNAc(b1-2)Man(a1-6)]Man(b1-4)GlcNAc(b1-4)GlcNAc
# Procedure, shortened: as §1
# [30] = target: Gal(b1-4)GlcNAc(b1-3)Gal(b1-4)GlcNAc(b1-3)Gal(b1-4)GlcNAc(b1-3)Gal(b1-4)GlcNAc(b1-3)Gal(b1-4)GlcNAc(b1-2)[Gal(b1-4)GlcNAc(b1-3)Gal(b1-4)GlcNAc(b1-3)Gal(b1-4)GlcNAc(b1-3)Gal(b1-4)GlcNAc(b1-3)Gal(b1-4)GlcNAc(b1-6)]Man(a1-6)[Gal(b1-4)GlcNAc(b1-3)Gal(b1-4)GlcNAc(b1-3)Gal(b1-4)GlcNAc(b1-3)Gal(b1-4)GlcNAc(b1-3)Gal(b1-4)GlcNAc(b1-2)Man(a1-3)]Man(b1-4)GlcNAc(b1-4)[Fuc(a1-6)]GlcNAc
# Procedure, shortened: as §1
# [31] = target: Gal(b1-4)GlcNAc(b1-3)[Gal(b1-4)GlcNAc(b1-6)]Gal(b1-4)GlcNAc
# Procedure, shortened: as §1
# [32] = target: Gal3S(b1-4)Glc
# Procedure, shortened: as §1
# [33] = target: Gal6S(b1-3)GlcNAc
# Procedure, shortened: as §1
# [34] = target: GalNAc(a1-3)GalNAc(b1-3)Gal(a1-4)Gal(b1-4)Glc
# Procedure, shortened: as §1
# [35] = target: GalNAc(b1-3)GalNAc
# Procedure, shortened: as §1
# [36] = target: GalNAc(b1-4)GlcNAc(b1-2)Man(a1-3)[GalNAc(b1-4)GlcNAc(b1-2)Man(a1-6)]Man(b1-4)GlcNAc(b1-4)GlcNAc
# Procedure, shortened: as §1
# [37] = target: Glc(a1-6)Glc(a1-6)Glc
# Procedure, shortened: as §1
# [38] = target: Glc(b1-6)Glc
# Procedure, shortened: as §1
# [39] = target: GlcNAc(a1-4)Gal(b1-4)GlcNAc(b1-3)Gal(b1-4)[Fuc(a1-3)]GlcNAc(b1-3)Gal(b1-4)[Fuc(a1-3)]GlcNAc
# Procedure, shortened: as §1
# [40] = target: GlcNAc(b1-3)Gal(b1-4)GlcNAc(b1-2)Man(a1-3)[GlcNAc(b1-3)Gal(b1-4)GlcNAc(b1-2)Man(a1-6)]Man(b1-4)GlcNAc(b1-4)[Fuc(a1-6)]GlcNAc
# Procedure, shortened: as §1
# [41] = target: GlcNAc(b1-3)Gal(b1-4)GlcNAc(b1-3)Gal(b1-4)GlcNAc(b1-2)[GlcNAc(b1-3)Gal(b1-4)GlcNAc(b1-3)Gal(b1-4)GlcNAc(b1-6)]Man(a1-6)[GlcNAc(b1-3)Gal(b1-4)GlcNAc(b1-3)Gal(b1-4)GlcNAc(b1-2)Man(a1-3)]Man(b1-4)GlcNAc(b1-4)[Fuc(a1-6)]GlcNAc
# Procedure, shortened: as §1
# [42] = target: Man(a1-2)Man(a1-3)Man
# Procedure, shortened: as §1
# [43] = target: Man(a1-3)[Man(a1-6)]Man(a1-6)[Man(a1-2)Man(a1-3)]Man(b1-4)GlcNAc(b1-4)GlcNAc
# Procedure, shortened: as §1
# [44] = target: Man(b1-4)GlcNAc
# Procedure, shortened: as §1
# [45] = target: Neu5Ac(a2-3)Gal(b1-3)GalNAc6S
# Procedure, shortened: as §1
# [46] = target: Neu5Ac(a2-3)Gal(b1-4)GlcNAc(b1-2)Man(a1-3)[Neu5Ac(a2-3)Gal(b1-4)GlcNAc(b1-2)Man(a1-6)]Man(b1-4)GlcNAc(b1-4)GlcNAc
# Procedure, shortened: as §1
# [47] = target: Neu5Ac(a2-6)Gal(b1-4)GlcNAc(b1-3)Gal(b1-4)GlcNAc(b1-3)Gal(b1-4)GlcNAc(b1-2)Man(a1-3)[Neu5Ac(a2-6)Gal(b1-4)GlcNAc(b1-3)Gal(b1-4)GlcNAc(b1-3)Gal(b1-4)GlcNAc(b1-2)Man(a1-6)]GalNAc
# Procedure, shortened: as §1
# [48] = target: Neu5Ac(a2-6)Gal(b1-4)GlcNAc(b1-3)Gal(b1-4)GlcNAc(b1-6)[Gal(b1-3)]GalNAc
# Procedure, shortened: as §1
# [49] = target: Neu5Ac(a2-8)Neu5Ac(a2-3)Gal(b1-4)GlcNAc
# Procedure, shortened: as §1
# [50] = target: Neu5Ac(a2-8)Neu5Gc(a2-3)Gal(b1-4)GlcNAc
# Procedure, shortened: as §1
binder,measurement,setting,value
B1,glycan array binding signal (z-score),[1],-0.249
same,glycan array binding signal (z-score),[2],1.95
same,glycan array binding signal (z-score),[3],-0.005
same,glycan array binding signal (z-score),[4],-1.15
same,glycan array binding signal (z-score),[5],1.69
same,glycan array binding signal (z-score),[6],-1.54
same,glycan array binding signal (z-score),[7],2.6
same,glycan array binding signal (z-score),[8],0.082
same,glycan array binding signal (z-score),[9],-0.008
same,glycan array binding signal (z-score),[10],0.362
same,glycan array binding signal (z-score),[11],-0.205
same,glycan array binding signal (z-score),[12],-0.237
same,glycan array binding signal (z-score),[13],0.35
same,glycan array binding signal (z-score),[14],-0.707
same,glycan array binding signal (z-score),[15],-0.33
same,glycan array binding signal (z-score),[16],2.67
same,glycan array binding signal (z-score),[17],-0.408
same,glycan array binding signal (z-score),[18],-0.375
same,glycan array binding signal (z-score),[19],-0.713
same,glycan array binding signal (z-score),[20],0.623
same,glycan array binding signal (z-score),[21],1.55
same,glycan array binding signal (z-score),[22],0.741
same,glycan array binding signal (z-score),[23],0.532
same,glycan array binding signal (z-score),[24],1.6
same,glycan array binding signal (z-score),[25],-0.377
same,glycan array binding signal (z-score),[26],-0.562
same,glycan array binding signal (z-score),[27],-0.439
same,glycan array binding signal (z-score),[28],-0.11
same,glycan array binding signal (z-score),[29],1.61
same,glycan array binding signal (z-score),[30],1.86
same,glycan array binding signal (z-score),[31],-0.2
same,glycan array binding signal (z-score),[32],0.301
same,glycan array binding signal (z-score),[33],0.19
same,glycan array binding signal (z-score),[34],0.12
same,glycan array binding signal (z-score),[35],1.96
same,glycan array binding signal (z-score),[36],-0.398
same,glycan array binding signal (z-score),[37],0.049
same,glycan array binding signal (z-score),[38],-0.768
same,glycan array binding signal (z-score),[39],1.69
same,glycan array binding signal (z-score),[40],4.66
same,glycan array binding signal (z-score),[41],1.77
same,glycan array binding signal (z-score),[42],0.611
same,glycan array binding signal (z-score),[43],0.28
same,glycan array binding signal (z-score),[44],-0.706
same,glycan array binding signal (z-score),[45],-0.135
same,glycan array binding signal (z-score),[46],-0.301
same,glycan array binding signal (z-score),[47],2.21
same,glycan array binding signal (z-score),[48],0.989
same,glycan array binding signal (z-score),[49],-0.464
same,glycan array binding signal (z-score),[50],18.3
